Results published in PubChem BioAssay AID1558 (National Center for Advancing Translational Sciences (NCATS), 2009).
“And” between values parts separate entries of the source, which are not always exact repeats. Equal entries are not always repeated. Inconclusive results are not listed. Some structures have more than one record in an assay (separate samples or runs), and their calls can disagree. The source made the active and inactive calls. Calls come from the whole dose curve; as a rule, active = well fitted inhibition curve with a large enough effect; inconclusive = small, poorly fitted or top-dose-only effect; inactive = flat fitted curve, though single readings scatter.

Biological target: Microtubule-associated protein tau (Homo sapiens) (UniProt P10636)
Sequence (P10636 561-689 P618L limits assumed): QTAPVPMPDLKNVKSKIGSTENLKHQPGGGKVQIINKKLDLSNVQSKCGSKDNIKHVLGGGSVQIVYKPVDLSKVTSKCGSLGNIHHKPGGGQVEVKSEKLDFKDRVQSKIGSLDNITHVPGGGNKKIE
Test: Confirmation Concentration-Response Assay for Inhibitors of Tau Fibril Formation, Thioflavin T Binding
Details: recombinant tau K18 P301L (four-repeat tau fragment) heparin fibrillization, ThT fluorescence; series mostly up to 100 µM; activity change, negative = inhibition: at the top concentration
Outline: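 ThT fluorescence (450/510 nm), read 1 hr after adding 30 uM final dye, reported fibril formation in concentration-response format. Before that, 15 uM K18 P301L tau with 0.24 uM Alexa 594-labeled tracer aggregated 6 hr at 37 C with 20 uM heparin and compound, pH 7 acetate buffer.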

| Compound | activity change, negative = inhibition | Potency |
| --- | --- | --- |
| O=S(=O)(c1ccc(NC(=S)N/N=C/c2ccc(N3CCOCC3)cc2)cc1)N1CCOCC1 | -9.1% (inactive) | – |
| O=S(=O)(c1ccc2nc(-c3ccco3)c(-c3ccco3)nc2c1)N1CCOCC1 | – | 4.47 µM (active) |
| COC(=O)C1CCc2sc(N)c(C(=O)OCc3ccccc3)c21 (configuration not stated) | -25.7% [at 57.1 µM] (inactive) | – |
| S=C1Cc2ccccc2N1 | – | 0.631 µM (active) |
| CCOC(=O)c1nn(-c2ccccc2)c(=O)c2c(NC(=O)c3ccccc3)scc12 | -7.04% [at 57.1 µM] (inactive) | – |
| CC(C)c1ccc(NS(=O)(=O)c2ccc3[nH]cc(C(=O)NCCc4ccccc4)c(=O)c3c2)cc1 | 7.6% (inactive) | – |
| Cc1[nH]c(=O)c(C#N)cc1-c1ccncc1 | -4.9% (inactive) | – |
| O=C(Cc1ccccc1)Nc1sc2c(c1C(=O)Nc1ccc(Cl)cc1)CCOC2 | -11.4% [at 57.1 µM] (inactive) | – |
| O=C(O)CC1S/C(=N/N=C/c2ccc(-c3ccccc3[N+](=O)[O-])o2)NC1=O (configuration not stated) | – | 11.2 µM (active) |
| Cc1cccc(NC(=O)c2c(NC(=O)c3ccccc3)sc3c2CCCC3)c1 | – | 7.94 µM (active) |
| CCOC(=O)c1c(N)sc2c1CCOC2 | -10.4% [at 57.1 µM] (inactive) | – |
| O=C(Cc1ccccc1)Nc1sc2c(c1C(=O)Nc1ccc(Cl)cc1)CCCC2 | – | 1 µM (active) and inactive |
| CN(C(=S)Nc1cccnc1)c1ccc(O)cc1 | – | 10 µM (active) |
| COc1ccc(NC(=O)c2c(NC(=O)Cc3ccccc3)sc3c2CCCC3)cc1 | -0.544% [at 57.1 µM] (inactive) | – |
| O=C(NCc1cccnc1)C1CCN(S(=O)(=O)c2cccs2)CC1 | -16.8% (inactive) | – |
| Nc1nc2cc(S(=O)(=O)NC3=NCCCCC3)ccc2s1 | – | 20 µM (active) |
| CCOC(=O)c1nn(-c2ccc(OC)cc2)c(=O)c2c(NC(=O)Cc3ccccc3)scc12 | -28.9% [at 57.1 µM] (inactive) | – |
| CN(c1ccccc1)S(=O)(=O)c1nnc(NC(=O)COc2ccccc2)s1 | -16.4% (inactive) | – |
| Nc1nn(-c2ccccc2)c(=O)c2c(N)scc12 | – | 5.01 µM (active) |
| Nc1cc(-c2ccncc2)c[nH]c1=O | – | 10 µM (active) |
| COc1cccc(/C=C2/SC(=S)N(CC(=O)Nc3nnc(C)s3)C2=O)c1 | 4.72% [at 57.1 µM] (inactive) | – |
| CN(c1ccccc1)S(=O)(=O)c1nnc(NC(=O)C2CCCCC2)s1 | – | 22.4 µM (active) |
| Cc1ccc(C(=O)Nc2nc(=O)n(C(=O)CC(C)C)s2)cc1 | -13.7% (inactive) | – |
| CCOC(=O)c1ccc(S(=O)(=O)Nc2nc3cc(S(=O)(=O)NC4=NCCCCC4)ccc3s2)cc1 | – | 10 µM (active) |
| CCOC(=O)c1nn(-c2ccc(OC)cc2)c(=O)c2c(N)scc12 | – | 631 nM (active) and 3.16 µM (active) |
| O=C(Nc1cccc(-c2nc3ccccc3o2)c1)c1cc([N+](=O)[O-])ccc1N1CCOCC1 | -10% (inactive) | – |
| O=C(Nc1ccc(-c2nc3ccccc3o2)cc1)c1ccc(N2CCOCC2)c([N+](=O)[O-])c1 | – | 1.12 µM (active) |
